Among the test systems are HCT-15 colon; HT29 colon; SNB-75 CNS; SNB-19 CNS; U251 CNS; PC-3 prostate; SK-MEL-5 melanoma; UACC-62 melanoma; LOX IMVI melanoma; SK-MEL-28 melanoma; SK-MEL-2 melanoma; EKVX NSCLC; SN12C renal; UO-31 renal; TK-10 renal; ACHN renal; CAKI-1 renal; CCRF-CEM leukemia; MOLT-4 leukemia; A498 renal.
Holding throughout (assay): NCI-60 one-dose screen, 48 h (100 = growth as untreated, 0 = no growth, -100 = all killed)
What all share (settings): 10 µM unless noted

Compounds without any hit were thinned out: in the full panel of roughly 83,000, 20% have a hit.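 Testing used 96-well plates and a 48-hour single-concentration exposure. Example: -40 means 40% of the starting cells died.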 Values without a mark were called inactive. Calls of active or inactive are those of the source. The calls were made as follows: active = growth percent below 10; inactive = the rest.

Take `O=S(=O)(NCCNc1nccc(-c2c(-c3cccc(O)c3)nc3occn23)n1)c1ccc(Cl)cc1`: the growth is 113% in the experiment on HCT-15 colon; 62.9% with HT29 colon; 109% in the experiment on SNB-75 CNS; 118% in the experiment on SNB-19 CNS; 110% with U251 CNS; 96.5% with PC-3 prostate. Also, the growth was 52.2% in the experiment on SK-MEL-5 melanoma; 19.2% in the experiment with UACC-62 melanoma; 72.3% in the experiment on LOX IMVI melanoma; 48.2% in the experiment with SK-MEL-28 melanoma; 83.4% in the experiment with SK-MEL-2 melanoma; 125% in the experiment with EKVX NSCLC. Moreover, the growth in the experiment with SN12C renal is 100%; in the experiment on UO-31 renal, 110%; in the experiment on TK-10 renal, 143%; in the experiment with ACHN renal, 98.5%; in the experiment with CAKI-1 renal, 79.6%; in the experiment with CCRF-CEM leukemia, 106%. Also, the growth in the experiment with MOLT-4 leukemia was 103%.
Take `O=C1C=CC(=O)N1c1cccc(Cl)c1`: the growth in the experiment with HCT-15 colon was 101%; with HT29 colon, 85.9%; in the experiment with SNB-75 CNS, 115%; with SNB-19 CNS, 118%; with U251 CNS it was 99.2%; in the experiment on PC-3 prostate it was 89.2%. Moreover, the growth was 106% with SK-MEL-5 melanoma; 105% with UACC-62 melanoma; 102% in the experiment with LOX IMVI melanoma; 108% in the experiment with SK-MEL-28 melanoma; 116% with SK-MEL-2 melanoma; 108% in the experiment on EKVX NSCLC. Moreover, the growth was 126% in the experiment on SN12C renal; 104% in the experiment with UO-31 renal; 68.2% with TK-10 renal; 98.4% in the experiment with ACHN renal; 94.6% in the experiment on A498 renal; 55.4% in the experiment on CCRF-CEM leukemia.
Turning to `Cc1cc(Cl)nc(N(CCNc2ccnc3cc(Cl)ccc23)Cc2ccccn2)n1`, the growth in the experiment on HCT-15 colon is 48.7%; in the experiment with HT29 colon, 24.7%; with SNB-75 CNS, 78.6%; in the experiment with SNB-19 CNS, 62.5%; with U251 CNS, 26.8%; in the experiment with PC-3 prostate it was 56.9%. Moreover, the growth is 41.3% with SK-MEL-5 melanoma; 66.3% with UACC-62 melanoma; 58.4% in the experiment on LOX IMVI melanoma; 62.1% in the experiment with SK-MEL-28 melanoma; 69.5% in the experiment with SK-MEL-2 melanoma; 61.4% with EKVX NSCLC. Besides, the growth was 52.6% in the experiment on SN12C renal; 43.2% in the experiment with UO-31 renal; 63.3% with TK-10 renal; 44.9% with ACHN renal; 85.8% in the experiment on A498 renal; 7.95% (active) in the experiment with CCRF-CEM leukemia.
For `Cc1ccc(S(=O)(=O)Nn2c3c(cc(-c4nc5ccccc5s4)c2=O)CCCCCC3)cc1`, the growth in the experiment with HCT-15 colon was 97%; with HT29 colon it was 112%; in the experiment with SNB-75 CNS it was 91.9%; in the experiment with SNB-19 CNS it was 99.2%; in the experiment with U251 CNS, 99.9%; with PC-3 prostate it was 99.7%. For the same compound, the growth in the experiment with SK-MEL-5 melanoma was 96.2%; with UACC-62 melanoma, 84.4%; in the experiment on LOX IMVI melanoma, 95.9%; with SK-MEL-28 melanoma it was 110%; with SK-MEL-2 melanoma, 99.2%; in the experiment on EKVX NSCLC, 92.5%. In addition, the growth with SN12C renal was 95.9%; in the experiment with UO-31 renal, 78.9%; in the experiment with TK-10 renal, 111%; in the experiment with ACHN renal, 97.5%; in the experiment on CCRF-CEM leukemia, 105%; in the experiment with MOLT-4 leukemia it was 100%.
In the case of `O=C(CCN1CCCC1)Nc1ccc2c(Nc3ccc(F)cc3)c3ccccc3nc2c1`, the growth with HCT-15 colon was -31.9% (active); in the experiment on HT29 colon, 4.15% (active); in the experiment with SNB-75 CNS, 16.3%; in the experiment with SNB-19 CNS, 13.8%; in the experiment on U251 CNS it was -42.1% (active); in the experiment on PC-3 prostate, 8.99% (active). For the same compound, the growth in the experiment on SK-MEL-5 melanoma is 33.9%; in the experiment with UACC-62 melanoma it was 21.5%; with LOX IMVI melanoma, -61.2% (active); in the experiment on SK-MEL-28 melanoma it was -40.8% (active); with SK-MEL-2 melanoma, 49%; in the experiment with EKVX NSCLC it was 47.5%. Also, the growth was 9.14% (active) in the experiment on SN12C renal; -89.1% (active) with UO-31 renal; -20.1% (active) in the experiment on TK-10 renal; -13.3% (active) with ACHN renal; -75.9% (active) in the experiment on CAKI-1 renal; -17.8% (active) in the experiment on CCRF-CEM leukemia. Moreover, in the experiment with MOLT-4 leukemia, the growth was -9.71% (active).
Take `C=C1C(=O)O[C@H]2[C@H]1CC/C(CNC(=O)C(C)c1ccc(CC(C)C)cc1)=C\CC[C@@]1(C)O[C@@H]21` (stereo partly specified): the growth was -55.7% (active) in the experiment on HCT-15 colon; -52.4% (active) with HT29 colon; 64.5% in the experiment on SNB-75 CNS; 48.9% in the experiment on SNB-19 CNS; 45.2% in the experiment on U251 CNS; 16.6% in the experiment on PC-3 prostate. The growth is 61.3% in the experiment with SK-MEL-5 melanoma; -27.2% (active) in the experiment on UACC-62 melanoma; -80.3% (active) with LOX IMVI melanoma; -76.9% (active) in the experiment on SK-MEL-28 melanoma; 32.9% in the experiment on SK-MEL-2 melanoma; 0% (active) in the experiment with EKVX NSCLC. For the same compound, the growth with SN12C renal was -0.803% (active); in the experiment with UO-31 renal, -99.7% (active); in the experiment with TK-10 renal, -61% (active); with ACHN renal, -95.9% (active); with CAKI-1 renal, -7.71% (active); in the experiment on CCRF-CEM leukemia, -1.13% (active). Moreover, the growth with MOLT-4 leukemia is 0.34% (active).

These data come from PubChem BioAssay (NCI).
